# In ChEMBL document CHEMBL1961873, “Compounds: GSK PKIS; Assays: Nanosyn kinase panel” (2012):
# What was measured:
# [1] = target: Serine/threonine-protein kinase 26 (Homo sapiens) (UniProt Q9P289); conditions: at 1 µM;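 note: mean inhibition of MST4 kinase activity, reported from the GSK PKIS inhibitor-set screening panel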
# [2] = target: Serine/threonine-protein kinase PAK 1 (Homo sapiens) (UniProt Q13153); conditions: at 0.1 µM
# [3] = target: Serine/threonine-protein kinase PAK 1 (Homo sapiens) (UniProt Q13153); conditions: at 1 µM
# [4] = target: Serine/threonine-protein kinase PAK 2 (Homo sapiens) (UniProt Q13177); conditions: at 0.1 µM
# [5] = target: Serine/threonine-protein kinase PAK 2 (Homo sapiens) (UniProt Q13177); conditions: at 1 µM
# [6] = target: Serine/threonine-protein kinase PAK 3 (Homo sapiens) (UniProt O75914); conditions: at 0.1 µM
# [7] = target: Serine/threonine-protein kinase PAK 3 (Homo sapiens) (UniProt O75914); conditions: at 1 µM
# [8] = target: Serine/threonine-protein kinase PAK 5 (Homo sapiens) (UniProt Q9P286); conditions: at 0.1 µM
# [9] = target: Serine/threonine-protein kinase PAK 5 (Homo sapiens) (UniProt Q9P286); conditions: at 1 µM
# [10] = target: Serine/threonine-protein kinase PAK 6 (Homo sapiens) (UniProt Q9NQU5); conditions: at 0.1 µM
# [11] = target: Serine/threonine-protein kinase PAK 6 (Homo sapiens) (UniProt Q9NQU5); conditions: at 1 µM
# [12] = test system: Tyrosine-protein kinase ABL1 (Homo sapiens), P00519 [E255K]; conditions: at 0.1 µM
# [13] = test system: Tyrosine-protein kinase ABL1 (Homo sapiens), P00519 [E255K]; conditions: at 1 µM
# [14] = test system: Tyrosine-protein kinase ABL1 (Homo sapiens), P00519 [H396P]; conditions: at 0.1 µM
# [15] = test system: Tyrosine-protein kinase ABL1 (Homo sapiens), P00519 [H396P]; conditions: at 1 µM
# [16] = test system: Tyrosine-protein kinase ABL1 (Homo sapiens), P00519 [M351T]; conditions: at 0.1 µM
# [17] = test system: Tyrosine-protein kinase ABL1 (Homo sapiens), P00519 [M351T]; conditions: at 1 µM
# [18] = test system: Tyrosine-protein kinase ABL1 (Homo sapiens), P00519 [Q252H]; conditions: at 0.1 µM
# [19] = test system: Tyrosine-protein kinase ABL1 (Homo sapiens), P00519 [Q252H]; conditions: at 1 µM
# [20] = test system: Tyrosine-protein kinase ABL1 (Homo sapiens), P00519 [T315I]; conditions: at 0.1 µM
# Chain of Serine/threonine-protein kinase PAK 5 (Homo sapiens) (Q9P286 whole entry, looked up): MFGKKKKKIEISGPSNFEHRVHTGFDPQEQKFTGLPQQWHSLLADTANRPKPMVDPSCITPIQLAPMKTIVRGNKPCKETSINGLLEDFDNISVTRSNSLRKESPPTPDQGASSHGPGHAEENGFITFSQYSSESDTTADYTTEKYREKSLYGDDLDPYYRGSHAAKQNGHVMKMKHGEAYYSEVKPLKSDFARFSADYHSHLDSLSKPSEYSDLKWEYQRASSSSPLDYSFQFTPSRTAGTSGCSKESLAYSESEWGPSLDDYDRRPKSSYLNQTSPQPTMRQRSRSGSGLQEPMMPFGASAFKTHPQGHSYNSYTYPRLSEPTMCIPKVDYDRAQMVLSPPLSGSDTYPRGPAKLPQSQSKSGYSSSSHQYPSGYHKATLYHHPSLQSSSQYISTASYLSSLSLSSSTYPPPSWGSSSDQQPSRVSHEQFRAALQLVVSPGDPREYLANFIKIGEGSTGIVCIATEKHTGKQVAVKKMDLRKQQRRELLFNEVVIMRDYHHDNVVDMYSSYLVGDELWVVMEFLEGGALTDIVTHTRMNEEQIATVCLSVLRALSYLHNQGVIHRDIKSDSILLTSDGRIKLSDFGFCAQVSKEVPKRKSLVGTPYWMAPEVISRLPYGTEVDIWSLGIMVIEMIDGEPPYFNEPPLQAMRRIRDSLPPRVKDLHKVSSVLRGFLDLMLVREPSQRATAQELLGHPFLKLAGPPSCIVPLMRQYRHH
# Chain of Serine/threonine-protein kinase PAK 6 (Homo sapiens) (Q9NQU5 whole entry, looked up): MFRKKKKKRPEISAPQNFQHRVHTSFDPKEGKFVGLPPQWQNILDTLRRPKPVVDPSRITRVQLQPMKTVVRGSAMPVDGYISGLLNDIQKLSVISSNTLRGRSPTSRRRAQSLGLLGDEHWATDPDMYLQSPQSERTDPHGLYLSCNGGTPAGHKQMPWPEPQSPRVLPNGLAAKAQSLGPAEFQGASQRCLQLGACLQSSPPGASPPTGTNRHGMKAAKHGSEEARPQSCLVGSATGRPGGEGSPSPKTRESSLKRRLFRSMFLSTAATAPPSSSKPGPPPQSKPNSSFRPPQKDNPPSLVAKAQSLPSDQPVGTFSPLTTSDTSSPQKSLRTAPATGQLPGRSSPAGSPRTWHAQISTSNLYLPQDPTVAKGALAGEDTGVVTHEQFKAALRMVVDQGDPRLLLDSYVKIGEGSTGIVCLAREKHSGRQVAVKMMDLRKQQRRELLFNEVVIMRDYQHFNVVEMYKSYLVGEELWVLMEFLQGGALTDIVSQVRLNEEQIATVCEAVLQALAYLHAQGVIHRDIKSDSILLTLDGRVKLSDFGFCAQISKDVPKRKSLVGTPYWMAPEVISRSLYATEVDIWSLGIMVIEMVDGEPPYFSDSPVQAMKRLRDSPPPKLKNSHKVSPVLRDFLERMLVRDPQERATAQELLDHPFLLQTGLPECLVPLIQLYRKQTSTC
# Chain of Serine/threonine-protein kinase PAK 1 (Homo sapiens) (Q13153 whole entry): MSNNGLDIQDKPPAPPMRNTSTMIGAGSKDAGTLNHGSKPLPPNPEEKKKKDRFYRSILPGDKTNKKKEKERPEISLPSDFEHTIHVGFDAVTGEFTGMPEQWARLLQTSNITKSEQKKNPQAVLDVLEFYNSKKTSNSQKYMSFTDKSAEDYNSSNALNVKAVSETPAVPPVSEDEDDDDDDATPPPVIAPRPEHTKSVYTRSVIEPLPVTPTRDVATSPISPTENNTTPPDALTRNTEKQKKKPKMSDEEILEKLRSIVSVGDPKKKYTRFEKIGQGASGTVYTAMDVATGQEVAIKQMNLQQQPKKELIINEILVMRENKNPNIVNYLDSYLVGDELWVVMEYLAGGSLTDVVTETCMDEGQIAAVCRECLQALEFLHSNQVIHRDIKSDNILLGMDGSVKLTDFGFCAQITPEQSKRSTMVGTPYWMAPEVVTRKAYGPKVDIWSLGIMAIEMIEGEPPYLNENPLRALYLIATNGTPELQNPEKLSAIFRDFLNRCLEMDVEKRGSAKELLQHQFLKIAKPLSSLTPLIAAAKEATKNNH
# Chain of Serine/threonine-protein kinase PAK 2 (Homo sapiens) (Q13177 whole entry): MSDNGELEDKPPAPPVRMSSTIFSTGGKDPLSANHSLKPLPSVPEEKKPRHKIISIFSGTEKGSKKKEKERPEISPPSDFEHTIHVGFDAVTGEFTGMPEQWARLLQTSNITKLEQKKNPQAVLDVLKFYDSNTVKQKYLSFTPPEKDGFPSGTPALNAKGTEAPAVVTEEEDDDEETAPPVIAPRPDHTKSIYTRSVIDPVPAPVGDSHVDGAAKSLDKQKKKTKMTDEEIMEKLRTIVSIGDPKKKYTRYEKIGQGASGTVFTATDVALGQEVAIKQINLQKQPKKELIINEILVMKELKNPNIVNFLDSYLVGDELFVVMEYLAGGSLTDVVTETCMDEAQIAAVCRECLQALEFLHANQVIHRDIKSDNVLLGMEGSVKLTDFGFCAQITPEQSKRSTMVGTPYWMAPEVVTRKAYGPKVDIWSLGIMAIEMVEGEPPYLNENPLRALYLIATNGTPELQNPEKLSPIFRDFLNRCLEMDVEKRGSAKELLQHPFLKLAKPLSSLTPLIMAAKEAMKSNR
# Chain of Serine/threonine-protein kinase 26 (Homo sapiens) (Q9P289 2-416 limits assumed): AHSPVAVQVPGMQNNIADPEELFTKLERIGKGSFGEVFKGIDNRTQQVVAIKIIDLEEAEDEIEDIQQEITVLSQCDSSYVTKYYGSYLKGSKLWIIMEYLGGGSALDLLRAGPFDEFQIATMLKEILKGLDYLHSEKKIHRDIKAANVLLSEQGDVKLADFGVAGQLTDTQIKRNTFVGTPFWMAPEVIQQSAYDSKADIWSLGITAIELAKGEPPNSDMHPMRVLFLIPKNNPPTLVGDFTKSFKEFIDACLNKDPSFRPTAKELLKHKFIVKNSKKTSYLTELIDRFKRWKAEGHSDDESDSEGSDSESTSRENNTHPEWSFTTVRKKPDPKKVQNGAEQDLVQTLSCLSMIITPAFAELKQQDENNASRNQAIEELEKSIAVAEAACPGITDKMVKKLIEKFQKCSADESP
# Chain of Serine/threonine-protein kinase PAK 3 (Homo sapiens) (O75914 whole entry, looked up): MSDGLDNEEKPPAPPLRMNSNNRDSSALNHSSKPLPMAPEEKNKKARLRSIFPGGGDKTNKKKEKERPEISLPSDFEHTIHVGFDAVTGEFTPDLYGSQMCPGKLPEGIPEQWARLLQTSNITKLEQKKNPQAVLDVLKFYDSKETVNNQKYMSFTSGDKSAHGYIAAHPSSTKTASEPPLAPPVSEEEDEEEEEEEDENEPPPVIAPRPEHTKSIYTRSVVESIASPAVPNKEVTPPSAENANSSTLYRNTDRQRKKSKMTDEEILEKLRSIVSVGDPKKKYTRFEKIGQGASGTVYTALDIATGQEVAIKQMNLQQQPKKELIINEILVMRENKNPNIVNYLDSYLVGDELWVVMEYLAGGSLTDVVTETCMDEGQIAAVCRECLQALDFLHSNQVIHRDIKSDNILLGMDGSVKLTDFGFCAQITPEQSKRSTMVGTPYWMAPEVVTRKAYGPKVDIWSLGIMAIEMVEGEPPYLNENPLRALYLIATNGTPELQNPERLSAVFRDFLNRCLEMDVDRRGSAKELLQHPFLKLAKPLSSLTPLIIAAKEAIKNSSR
Structure (SMILES),inhibition [1],inhibition [2],inhibition [3],inhibition [4],inhibition [5],inhibition [6],inhibition [7],inhibition [8],inhibition [9],inhibition [10],inhibition [11],inhibition [12],inhibition [13],inhibition [14],inhibition [15],inhibition [16],inhibition [17],inhibition [18],inhibition [19],inhibition [20]
NC(=O)c1cccc(Nc2nccc(Nc3cccc4[nH]ncc34)n2)c1,2.8%,-5.7%,-0.69%,-3.16%,-0.55%,-3.68%,-3.07%,-1.09%,13.4%,3.11%,0.17%,76.9%,95.5%,82.2%,96.7%,77.9%,95.7%,73.5%,95.4%,3.14%
CCn1c(-c2nonc2N)nc2cnc(Oc3cccc(NC(=O)c4ccc(OCCN5CCOCC5)cc4)c3)cc21,2.57%,3.65%,5.84%,-0.41%,0.34%,-3.22%,2.69%,1.02%,-0.29%,-6.86%,-8.77%,3.79%,3.89%,4.58%,4.2%,2.23%,2.73%,4.73%,3.88%,4.38%
CS(=O)(=O)CCNCc1ccc(-c2ccc3ncnc(Nc4ccc(OCc5ccccc5)c(Cl)c4)c3c2)o1,0.42%,-1.29%,7.48%,0.77%,-0.12%,-0.48%,-0.08%,-6.06%,-8.65%,,,1.33%,0.95%,0.8%,3.2%,1.7%,2.85%,1.92%,3.15%,1.4%
Cc1nn(C)c2cc(N(C)c3ccnc(Nc4cccc(S(N)(=O)=O)c4)n3)ccc12,2.03%,5.87%,4.55%,0.68%,1.06%,-1.47%,2.95%,,5.34%,-4.18%,-9.82%,27.9%,73.7%,58.2%,90%,58.2%,90.2%,45.7%,85.4%,20.3%
CCn1c(-c2nonc2N)nc2cncc(C(=O)N3CC[C@H](N)C3)c21,1.04%,10.1%,8.87%,1%,1.51%,5.01%,4.59%,,0.61%,-1.48%,3.33%,3.58%,2.43%,5.83%,2.94%,2.2%,-0.9%,4.86%,2.19%,2.09%
COc1cc(C=NNc2ncnc3c2cnn3-c2ccccc2)ccc1O,13.3%,4.14%,5.41%,2.39%,1.53%,2.39%,2.83%,-3.08%,0.18%,5.73%,2.62%,24.9%,77.9%,40.3%,84.9%,40.1%,88.5%,50.5%,88.7%,32%
CCCN1CCC=C(c2ccc(Nc3nc(Nc4ccccc4C(N)=O)c4cc[nH]c4n3)c(C)c2)C1,-1.15%,8.77%,12.7%,2.2%,3.03%,5%,6.44%,6.43%,14.2%,,-5.41%,-0.02%,5.11%,2.87%,7.11%,1.17%,5.02%,3.91%,8.95%,1.37%
CS(=O)(=O)CCNCc1ccc(-c2ccc3ncnc(Nc4ccc(OCc5cccc(F)c5)c(C(F)(F)F)c4)c3c2)o1,-0.76%,6.77%,8.2%,1.44%,1.87%,4.46%,3.99%,,-0.07%,-1.22%,,4.46%,3.49%,4.63%,3.75%,4.03%,1.37%,4.26%,2.45%,1.73%
COc1ccc(COc2ccc(Cc3cnc(N)nc3N)cc2OC)cc1,0.63%,1.82%,5.79%,0.46%,0.32%,1.75%,1.06%,0.6%,7.84%,0.33%,-2.29%,1.25%,,0.76%,-1.33%,3.17%,-0.65%,2.23%,-0.16%,-0.36%
Fc1cccc(COc2ccc(Nc3ncnc4cc(-c5ccc[nH]5)sc34)cc2Cl)c1,3.26%,5.46%,5.78%,-0.06%,-0.55%,,1.96%,,-0.78%,-2.21%,,1.82%,7.42%,3.38%,5.8%,0.9%,5.26%,2.05%,6.45%,0.63%
COc1ccc(-c2coc3ncnc(N)c23)cc1,1.26%,8.03%,7.01%,1.73%,1.44%,4.88%,4.26%,,-5.35%,-2.56%,-1.23%,3.51%,9.75%,5.34%,11.3%,3.43%,8.4%,5.31%,9.48%,1.41%
Cc1cc(O)cc(C)c1/C=C/c1cncc(-c2nn[nH]n2)c1,0.45%,6.83%,7.1%,2.28%,2.67%,4.55%,5.43%,1.47%,-1.45%,7.17%,-4.74%,17.8%,79.3%,21.5%,79.8%,17.1%,79.9%,23.1%,81.6%,2.2%
COc1cc2ncn(-c3cc(O[C@H](C)c4ccccc4Cl)c(C(N)=O)s3)c2cc1OC,,6.45%,4.82%,0.59%,0.45%,4.18%,6.53%,7.14%,3.97%,0.91%,11.9%,3.23%,28.1%,10.7%,49.4%,9.46%,48.3%,9.97%,43.2%,11.2%
N#Cc1c(NC(=O)c2cccc3ccccc23)sc2c1CCCC2,1.23%,5.02%,3.74%,0.12%,1.16%,2.52%,3.41%,-2.18%,-9.6%,7.76%,1.52%,4.44%,5.5%,4.91%,2.88%,3.89%,3.56%,5.46%,3.18%,2.03%
